Structures are written as SMILES. Several values for one entry are separate records, joined by “and”; a condition that tells them apart may be missing. Identical values can stand only once. Activity calls are given as the source filed them.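 How the source made its calls: active means at least 20% inhibition of 6-phosphogluconate dehydrogenase activity; inactive means the rest.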 Where a SMILES comes first, the peptide text is derived from it.

In the assay the target is 6-phosphogluconate dehydrogenase, decarboxylating (Homo sapiens) (UniProt P52209). Kind of assay: inhibition of human phosphogluconate dehydrogenase – biochemical, recombinant enzyme, NADPH absorbance, primary screen (AID 1159550). Particulars: recombinant 6PGD, NADPH absorbance 341 nm; at 10 µM; stronger effect = higher value.
6-phosphogluconate dehydrogenase, decarboxylating (Homo sapiens), sequence (P52209 whole entry, looked up): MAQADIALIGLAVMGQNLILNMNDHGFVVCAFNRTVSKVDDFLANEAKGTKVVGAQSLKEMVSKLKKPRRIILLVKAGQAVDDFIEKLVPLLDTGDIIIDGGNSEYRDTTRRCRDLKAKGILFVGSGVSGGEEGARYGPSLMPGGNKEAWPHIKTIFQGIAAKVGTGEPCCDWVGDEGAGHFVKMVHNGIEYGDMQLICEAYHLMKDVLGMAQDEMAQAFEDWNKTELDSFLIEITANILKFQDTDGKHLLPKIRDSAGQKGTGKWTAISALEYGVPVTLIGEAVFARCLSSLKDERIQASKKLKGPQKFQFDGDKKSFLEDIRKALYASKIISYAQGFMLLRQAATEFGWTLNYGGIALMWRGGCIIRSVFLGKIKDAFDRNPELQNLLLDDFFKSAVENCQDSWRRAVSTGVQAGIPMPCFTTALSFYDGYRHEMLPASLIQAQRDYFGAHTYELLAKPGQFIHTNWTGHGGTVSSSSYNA
As for `C=C[C@@H](C1=CC(=O)C(OC)=CC1=O)c1ccccc1`, the inhibition – broadly, the drop in the measured response relative to a control, in per cent – was -0.743% (inactive).
Take `C[C@@H]1[C@H]2[C@H](O[C@@H]3O[C@H](CO)[C@@H](O)[C@H](O)[C@H]3O)OC=C(C(=O)O)[C@H]2C[C@@H]1O`: the inhibition was 16.7% (inactive).
`CC(=O)Oc1ccc(-c2cc(=O)c3c(OC(C)=O)cc(OC(C)=O)cc3o2)cc1`: the inhibition was -7.11% (inactive).
On to `COc1cc2c(cc1O)[C@@H](Cc1ccc(O)cc1)N(C)CC2`, for which the inhibition was 0.499% (inactive).
For `Oc1ccc2c(c1)OC(c1ccc(O)c(O)c1)C(O)C2` (stereo not given) the value was 6.96% (inactive).
For the molecule `CC(C)CCC[C@@H](C)[C@H]1CC[C@H]2[C@@H]3CC[C@@H]4C[C@H](O)CC[C@]4(C)[C@H]3CC[C@]12C`, the inhibition is -3.72% (inactive).
The figure for `CC(C)c1ccc2c(c1)CC[C@@]1(C)[C@](C)(C(N)=O)CCC[C@]21C` is 18% (inactive).
Turning to `CC[C@H]1OC(=O)[C@H](C)[C@@H](O[C@H]2C[C@@](C)(OC)[C@@H](O)[C@H](C)O2)[C@H](C)[C@@H](O[C@@H]2O[C@H](C)C[C@H](N(C)C)[C@H]2O)[C@](C)(O)C[C@@H](C)[C@@H]2NC(COCCOC)O[C@H]([C@H]2C)[C@]1(C)O` (stereo not given in full), the inhibition was 5.47% (inactive).
The figure for `Oc1cc(O)cc(/C=C/c2ccccc2)c1` is -1.17% (inactive); for `OC[C@H]1O[C@@H](O[C@H]2[C@H](O)[C@@H](O)[C@H](O)O[C@@H]2CO)[C@H](O)[C@@H](O)[C@@H]1O` it is -3.99% (inactive); for `CC1(C)CCC2(C(=O)O)CCC3(C)C(=CCC4C5(C)CCC(O)C(C)(C)C5CCC43C)C2C1` (stereo not given) it is 0.817% (inactive).
On to `Nc1nc2ncc(C(=O)O)nc2c(=O)[nH]1`, for which the inhibition is 13.3% (inactive).
For `NC[C@@H]1OC(O[C@@H]2[C@@H](O)[C@H](O[C@H]3[C@@H](O)[C@H](N)C[C@H](N)[C@H]3O[C@H]3O[C@H](CN)[C@H](O)[C@H](O)[C@H]3N)O[C@@H]2CO)[C@H](N)[C@@H](O)[C@H]1O` (stereo not given in full) the value was -6.73% (inactive); for `CC1(C)C=CC(=O)[C@]2(C)[C@H]3CC[C@@]4(C)[C@H](c5ccoc5)OC(=O)[C@H]5O[C@]54[C@]3(C)C(=O)C[C@@H]12`, -8.35% (inactive); for `CC(=O)O[C@@H]1CC2C(C)(C)C=CC(=O)[C@]2(C)C2CC[C@@]3(C)[C@H](c4ccoc4)OC(=O)C4OC43[C@@]21C` (stereo not given in full), -6.87% (inactive).
In the case of `NCCCC[C@H](N)C(=O)N[C@@H](Cc1ccccc1)C(=O)N[C@@H](Cc1ccc(O)cc1)C(=O)O` (H-Lys-Phe-Tyr-OH), the inhibition is 6.75% (inactive).
As for `Cc1cc(=O)c2c(O)c3c(cc2o1)OCC(C)CC3` (stereo not given), the inhibition was 4.57% (inactive).
`CC(C)c1c(O)ccc2c1CCC1C(C)(CO)CCCC21C` (stereo not given): the inhibition is -0.0186% (inactive).
As for `CC1(C)S[C@H]2[C@@H](NC(=O)[C@H](NC(=O)N3CCNC3=O)c3ccccc3)C(=O)N2[C@@H]1C(=O)O`, the inhibition was 10.5% (inactive).
The figure for `C1CCN2CC3CC(CN4CCCCC34)C2C1` (stereo not given) is 12.3% (inactive); for `NCCCC(N)CC(=O)NCC1NC(=O)C(CO)NC(=O)C(N)CNC(=O)C(C2CCNC(N)=N2)NC(=O)/C(=C/NC(N)=O)NC1=O` (stereo not given) it is -0.986% (inactive).
The figure for `CC12CCC3c4ccc(OC(=O)c5ccccc5)cc4CCC3C1CCC2=O` (stereo not given) is -9.5% (inactive); for `CC(=O)O[C@H]1C[C@@H](OC(C)=O)C(C)(C)[C@@H]2C[C@@H](O)[C@@]3(C)[C@H](CC[C@]4(C)[C@@H](c5ccoc5)OC(=O)[C@H]5O[C@@]534)[C@@]12C` it is 13.5% (inactive).
On to `COC(=O)[C@]1(C)CC[C@]2(C)CC[C@]3(C)C4=CCc5c(cc(OC(C)=O)c(OC(C)=O)c5C)[C@]4(C)CC[C@@]3(C)[C@@H]2C1`, for which the inhibition is 10.1% (inactive).
The figure for `CCOC(=O)C(=O)C1(C(=O)OCC)Oc2cc(OC)cc(OC)c2C(=O)C1c1ccccc1` (stereo not given) is 14.2% (inactive); for `CC(=O)OC1CCC2(C)C(=CCC3C2CCC2(C)C(C(C)CCCC(C)C)CCC32)C1` (stereo not given) it is 13.3% (inactive); for `C[C@@H]1O[C@@H](O[C@H]2[C@H](O[C@H]3CC[C@@]4(C)[C@@H](CC[C@]5(C)[C@@H]4CC=C4[C@@H]6CC(C)(C)CC[C@]6(C(=O)O[C@@H]6O[C@H](CO[C@@H]7O[C@H](CO)[C@@H](O[C@@H]8O[C@@H](C)[C@H](O)[C@@H](O)[C@H]8O)[C@H](O)[C@H]7O)[C@@H](O)[C@H](O)[C@H]6O)CC[C@]45C)[C@]3(C)CO)OC[C@H](O)[C@@H]2O)[C@H](O)[C@H](O)[C@H]1O` it is 5.65% (inactive).
Regarding `O[C@@H]1[C@@H](O)[C@@H]2OC[C@@H](O2)[C@H]1O`, the inhibition is -10.4% (inactive).
Take `CCC[C@H]1CC2=C(C[C@@H](CC)CC3=C1C(=O)OC3=O)C(=O)OC2=O`: the inhibition was -4.81% (inactive).
Consider `CCCc1occc(=O)c1/C=C/O`, for which the inhibition was -1.45% (inactive).
Regarding `COc1cc2c(cc1-c1coc3c4c(c(OC)cc3c1=O)OC(C)(C)C=C4)OCO2`, the inhibition was 8.44% (inactive).
On to `COC(=O)c1cc(OC)c(=O)c2c(OC)c(OC)ccc2c1`, for which the inhibition was 7.65% (inactive).
Regarding `CO[C@H]1/C=C/O[C@@]2(C)Oc3c(C)c(O)c4c(O)c(c(/C=N/N5CCN(C)CC5)c(O)c4c3C2=O)NC(=O)/C(C)=C/C=C/[C@H](C)[C@H](O)[C@@H](C)[C@@H](O)[C@@H](C)[C@H](OC(C)=O)[C@@H]1C`, the inhibition is 18.2% (inactive).
For `CC(C)CCC[C@@H](C)[C@H]1CC[C@H]2[C@@H]3CC[C@H]4CC(=O)CC[C@]4(C)[C@H]3CC[C@]12C` the value was -4.87% (inactive) and 3.54% (inactive); for `CC1=CC(=O)C2C(C)(C)CCCC2(C)C1(O)CCc1ccoc1` (stereo not given), -22.2% (inactive).
On to `CC1=CCCC(C)=CCC(C)(C)C=CC1`, for which the inhibition is -0.753% (inactive).
For `CC(=O)OC1CCC2(C)C(CCC3C2CCC2(C)C3CC3OC4(CCC(C)CO4)C(C)C32)C1` (stereo not given) the value was 4.61% (inactive); for `COc1ccccc1-c1cc(=O)c2cccc(OC)c2o1`, 4.44% (inactive); for `CC(=O)OC1CCC2(C)C(CCC3C2CC(=O)C2(C)C3CC3OC4(CCC(C)CO4)C(C)C32)C1` (stereo not given), 5.72% (inactive).
For `COc1ccc2c(c1)[C@@]1(C)CC[C@@H](O)C[C@@H]1CC2` the value was 13.3% (inactive).

(Values after PubChem BioAssay.)
